Source: PubChem BioAssay AID1768 (National Center for Advancing Translational Sciences (NCATS), 2009)
Out of some 270,000 compounds screened, about 620 (0.23%) were called active. Another 12% or so got no clear call; they are omitted. Shown is part of a subset that was picked to be rich in actives. Values without a mark were called inactive. Calls follow the shape of the dose curve; as a rule, active = well fitted inhibition curve with a large enough effect in the polarisation, with a control signal flat (not every such curve was filed as active); inconclusive = small, poorly fitted or top-dose-only effect, or effect the other way, or a change in a side signal; inactive = no such curve, though single readings can be large or run the other way; the % refers to the polarisation.

Each compound was assayed against Menin (Homo sapiens) (UniProt O00255) (assay: qHTS Assay for Inhibitors Targeting the Menin-MLL Interaction in MLL Related Leukemias: Competition With Texas Red Labeled MLL-derived Mutant Peptide). Settings: fluorescence polarization; series mostly up to 61.6 µM; FP activity change, negative = inhibition: at the top concentration.
From the text: qHTS Assay for Inhibitors Targeting the Menin-MLL Interaction in MLL Related Leukemias NIH Chemical Genomics Center [NCGC] NIH Molecular Libraries Probe Centers Network [MLPCN] MLPCN Grant: MH084875-01A1 Assay Submitter (PI): Jolanta Grembecka, Tomasz Cierpicki, University of Virginia Translocations of the MLL (Mixed Lineage Leukemia) gene are frequently found in human leukemias affecting both children and adults. Fusion of MLL to one of more than 60 genes results in generation of oncogenic proteins upregulating Hox genes, which are vital to blood cell development. Patients harboring fusion of the MLL gene suffer from aggressive leukemias and respond poorly to available therapies. All of the oncogenic fusion proteins have a preserved N-terminal fragment of MLL that has been identified to interact with menin. It has been recently discovered that association with menin is critical to the leukemogenic activity of the MLL fusion oncoproteins. Selective targeting of the menin-MLL interaction could provide an attractive therapeutic approach to develop novel drugs for MLL-related leukemias. Small molecules blocking the menin-MLL interaction should reverse the oncogenic potential of MLL fusion proteins. We have developed and optimized a fluorescence polarization-based assay for the identification of Menin-MLL inhibitors. The assay was run employing two different MLL-derived peptides. The present assay uses a 12 amino acid peptide labeled with fluorescein at its N-terminus. This peptide consists of the menin high affinity binding motif from MLL and is potently bound by menin. Another peptide with a mutated sequence, labeled with Texas Red, was used in parallel as a less stringent screen for inhibitors.
The Menin protein, the MLL-wild type (w.t.) derived peptide (N-terminal 12 amino acids), the MLL-derived peptide labeled with Texas Red and the MLL-w.t. peptide labeled with Fluorescein were kindly supplied by laboratory of Dr. Jolanta Grembecka, University of Virginia. All protein and peptide solutions were stored in single use aliquots at -80C. The Eu3+ Cyrptate-conjugated mouse monoclonal antibody anti-6 Histidine (Eu3+-AB) and the Streptavidin-XL665 conjugate (XL665) were purchased from Cisbio International (Bedford, MA). All antibody and XL665 conjugate solution stocks were stored in single use aliquots at -20C. The Buffer components for all assays were purchased from Sigma-Aldrich (St. Louis, MO) and Invitrogen (Carlsbad, CA). FP Assay Reagents: 1. FP reaction buffer: 50 mM Tris-HCl pH 7.5, 50 mM NaCl, 1mM DTT. Before use, 0.05% BSA is added. 2. Menin protein, MLL-w.t. labeled with fluorescein, MLL-mutant peptide labeled with texas red. Stored in singe use aliquots at -80C. 3. MLL-w.t. unlabeled peptide as positive control: 10 uM final in FP buffer. FP Assay Procedure: 1. Prepare Menin at 200 nM, MLL-w.t.-fluorescein at 25 nM, and MLL-mutant-texas red at 50 nM mixture in FP buffer. 2. Prepare Menin at 200 nM, MLL-w.t.-fluorescein at 25 nM, MLL-mutant-texas red at 50 nM, and 10 uM MLL-w.t. unlabeled mixture in FP buffer. 3. Prepare MLL-w.t.-fluorescein at 25 nM and MLL-mutant-texas red at 50 nM mixture in FP buffer. 3. Dispense 4 ul per well of reagent in step 1 in columns 2, 4 - 48 in a black 1536 well plate, dispense 4 ul per well of reagents from steps 2 and 3 in columns 1 and 3 respectively. Incubate plate at ambient for 15 minutes. 4. Transfer 23 nl per well of compound to plate and incubate at ambient for 1 hr. 5. Read fluorescence polarization for each label using the PerkinElmer Envision. Envision protocol for fluorescein: FITC FP Dual Enh Mirror, Excitation filter 480, Emission filter (1) P-pol 535, Emission filter (2) S-pol 535 Envision protocol for texas red: FP Dual Enh Mirror, Excitation filter 555, Emission filter (1) P-pol 632, Emission filter (2) S-pol 632
For FP activity change, negative = inhibition in this document: % of control where 0% means no effect.
Potency is read from the fitted curve at half-maximal effect.

Sequence of Menin (Homo sapiens) (O00255 whole entry, looked up, the tested form may be a part): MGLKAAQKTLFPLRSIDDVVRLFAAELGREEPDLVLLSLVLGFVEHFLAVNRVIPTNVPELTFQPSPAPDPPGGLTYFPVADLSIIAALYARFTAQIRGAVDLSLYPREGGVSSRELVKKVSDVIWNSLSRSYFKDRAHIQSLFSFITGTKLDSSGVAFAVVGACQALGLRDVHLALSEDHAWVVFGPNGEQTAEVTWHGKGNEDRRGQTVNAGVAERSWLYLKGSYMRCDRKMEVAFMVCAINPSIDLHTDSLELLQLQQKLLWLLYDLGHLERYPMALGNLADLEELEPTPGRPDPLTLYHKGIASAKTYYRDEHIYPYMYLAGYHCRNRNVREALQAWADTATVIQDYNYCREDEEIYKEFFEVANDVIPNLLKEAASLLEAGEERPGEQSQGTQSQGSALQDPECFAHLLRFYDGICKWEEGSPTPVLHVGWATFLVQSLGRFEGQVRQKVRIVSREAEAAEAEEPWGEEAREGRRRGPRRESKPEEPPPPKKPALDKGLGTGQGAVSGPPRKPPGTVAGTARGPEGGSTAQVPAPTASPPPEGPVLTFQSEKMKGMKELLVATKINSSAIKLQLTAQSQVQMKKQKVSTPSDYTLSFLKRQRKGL

Compound | FP activity change, negative = inhibition [%] | Potency
CC(C)CN(Cc1c(O)ccc2c(=O)c(-c3ccccc3)coc12)CC(C)C | 16.6 | 
CCC(CC)COC(=O)C1=C(C)NC(=O)NC1c1ccc([N+](=O)[O-])cc1 (stereo not given) | -1.42 | 
CCOCCCNc1nc(-c2ccccc2)nc2ccccc12 | 19.4 | 
Cc1ccccc1Nc1nc(-c2cccnc2)cs1 | 0.491 | 
CN(Cc1ccccc1)C(=O)C1CCCN(c2ncnc3c2nc2n3CCCCC2)C1 (stereo not given) | -7.48 | 
Cc1ccc(C(=O)NNC(=O)c2cccs2)cc1 | 9.25 | 
CNC(=O)[C@]1(C(F)(F)F)C[C@H](CCc2ccccc2)CCCO1 | 3.94 | 
CCN1CC=C2C(C#N)=C(N)C(C#N)(C#N)[C@H](c3ccoc3)[C@H]2C1 |  | 17.8 µM (active)
COc1ccc(C(C(=O)NC(C)(C)C)N(Cc2ccc(F)cc2)C(=O)CCC(=O)Nc2cc(C)on2)cc1 (stereo not given) | -29.2 | 
COc1ccc(-c2noc(CCCC(=O)NC3CCCC3)n2)cc1OC | -7.12 | 
CCOC(=O)c1ccccc1NS(=O)(=O)c1c(C)nc2sccn2c1=O | 0.208 | 
Cc1nc(-c2ccc(NC(=O)c3cccs3)cc2)cs1 |  | 25.1 µM (active)
CC(C)C[C@H]1CN=C(Nc2ccccc2)N1CC1CCCCC1 | -13.1 | 
CCOc1ccc(C(C(=O)NC2CCCC2)N(C(=O)c2snc(C(N)=O)c2N)C2CCCC2)cc1 (stereo not given) | -24.3 | 
CCC(CC)c1nnc(NC(=O)C2CCN(C(=O)c3ccco3)CC2)s1 | -19.3 | 
CCCNC(=O)c1ccc(N2CCC3(CC2)CC(c2ccc(Cl)cc2)=NO3)c([N+](=O)[O-])c1 | -0.331 | 
CC(C)(O)C#Cc1ccc(CN2CCC(CO)(CCc3ccccc3)CC2)cc1 | 8.13 | 
CC(=O)N1c2ccc(S(=O)(=O)N3CCC(C(=O)NC4CCCC(C)C4C)CC3)cc2CC1C (stereo not given) | -6.75 | 
Cc1nnc(NC(=O)C(c2ccccc2)c2ccccc2)s1 | -23.4 | 
O=C(NCC1CC1)C1(C(F)(F)F)C/C(=C\CCO)CCCO1 (stereo not given) | -11.6 | 
COc1cc(C(=O)NCc2cc3cc(Cl)ccc3n2C)cc(OC)c1OC | 2.93 | 
Cc1ccc(S(=O)(=O)NNC(=O)/C=C/c2cccc(F)c2)cc1 | -0.819 | 
Cc1cc2oc(=O)cc(CN(C)Cc3ccc(OC(F)F)cc3)c2cc1Cl | 7.43 | 
CNc1nc2c(C)cccn2c(=O)c1C=Nc1ccc(OC)cc1 | -16.5 | 
COc1ccc(N2CCN(C(=O)[C@@H](NC(=O)c3cc(OC)cc(OC)c3)C(C)C)CC2)cc1 | -22.7 | 

Compound | FP activity change, negative = inhibition [%] | Potency
O=C(NCCc1cccc(F)c1)C1CCCN(c2nc3ccccc3s2)C1 (stereo not given) | -11.9 | 
Cc1ccc(CNC(=O)C2(C(F)(F)F)C/C(=C\CCO)CCCO2)o1 (stereo not given) | 2.61 | 
CC1Sc2ccc(S(=O)(=O)CCC(=O)NCc3ccccc3Cl)cc2NC1=O (stereo not given) | 14.1 | 
CCCOc1ccc(N/C=C/C(=O)C(C)(C)C)cc1 | 1.33 | 
Cc1ccc(-n2ncc(C(=O)NC3CC3)c2C2CCN(C(=O)OC(C)(C)C)CC2)c(C)c1 | 0.388 | 
Cc1ccc(O)c(/C=N/NC(=O)COc2ccc3c(C)cc(=O)oc3c2)c1 | 7.45 | 
O=C(Nc1nc(-c2ccc(-c3ccccc3)cc2)cs1)c1cnccn1 | -16.9 | 
COc1ccc(-c2nc3c(s2)CCc2onc(-c4ccc(OC)cc4)c2-3)cc1 | 5.56 | 
Cc1ccc(C)c(N2CCN(C(=O)CCCn3c(=O)c4cccn4c4cccnc43)CC2)c1 | -4.52 | 
O=C(N/C(=C/c1ccc(Cl)cc1)C(=O)N1CCCCC1)c1ccco1 | 1.31 | 
COc1ccc(Cn2c(=S)[nH]c3cc(C(=O)NCCCN4CCOCC4)ccc3c2=O)cc1 | 14.5 | 
COc1ccc(C)cc1Nc1n[n+](-c2ccccc2)c(-c2cccc(Cl)c2Cl)s1 | -9.19 | 
COc1cc(/C=C2\CCCc3c2nc2ccccc2c3C(=O)O)cc(Cl)c1O | 16.7 | 
Cc1ccccc1OCC(=O)Nc1ccc(S(=O)(=O)N2CCOCC2)cc1 | 30.5 | 
CCCCc1cc(=O)oc2c(C)c(OCC(=O)N3CCC(C(N)=O)CC3)ccc12 | -20.5 | 
COc1ccccc1N1CCN(S(=O)(=O)CCNC(=O)c2ccc(OC(C)C)cc2)CC1 | -12.6 | 
COc1cc(OC)c2c(C)cc(=O)oc2c1C(CCN1CCCCC1)c1ccc(N(C)C)cc1 (stereo not given) | -13.6 | 
CCc1ccc(NC(=O)C(=O)NNC(=O)c2cccs2)cc1 | -15.4 | 
COc1ccc(N2CCN(S(=O)(=O)CCNC(=O)C34CC5CC(CC(C5)C3)C4)CC2)cc1 | -25 | 
CC(=O)N1CCOc2ccc(S(=O)(=O)N3CCN(c4cccc(C(F)(F)F)c4)CC3)cc21 | 14.8 | 
COCCNc1ncnc2ccc(-c3cccnc3)cc12 |  | 31.6 µM (active)
CCN1C(=S)N[C@@H](c2cccc(C(F)(F)F)c2)C(C(=O)OC)=C1C | -22.2 | 
COc1ccc(Br)cc1C1C2C=CCC(C)C2C(=O)N1Cc1ccccc1 (stereo not given) | -15.8 | 
Cc1ccc(/C=C2/SC(=S)N(CCC(=O)NCCCN3CCOCC3)C2=O)cc1 | -14.8 | 
CCCN1CCC(=O)N(C(CSc2ccc(C)cc2)Cc2ccccc2)CC1 (stereo not given) | -25.5 | 
